Where “and” joins values, the source holds several entries; their conditions need not be identical. Identical values can stand only once. Results filed as inconclusive are left out. Some structures have more than one record in an assay (separate samples or runs), and their calls can disagree. Calls of active or inactive are those of the source. Unless noted, calls come from the whole dose curve; as a rule, active = well fitted curve in the direction sought with a large enough effect; inconclusive = small, poorly fitted or top-dose-only effect, or another doubt; inactive = no such curve, though single readings can be large; an effect the other way counts as inactive or inconclusive.
Key:
[1] = Validation screen for small molecules that induce DNA re-replication in SW480 colon adenocarcinoma cells (AID 504364); note: potency is the fitted concentration of half-maximal effect
How it was run: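 SW480 cells (250/well) exposed 48 h at 37 C, 5% CO2, then Hoechst-stained 40 min. Nuclear DNA content imaged by fluorescence scanning (405 nm excitation, 500-530 nm emission); re-replication scored as increased nuclei with elevated intensity.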

[2] = target: Peptidyl-prolyl cis-trans isomerase NIMA-interacting 1 (Homo sapiens) (UniProt Q13526); assay: qHTS Validation Assay to Find Inhibitors of Pin1 (AID 504536; active = well fitted inhibition curve with a large enough effect in the polarisation, with a control signal flat, not every such curve was filed as active; the % refers to the polarisation; note: potency is the fitted concentration of half-maximal effect)
How it was run: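 Fluorescence polarization competition: compounds (titration) displace HiFluor-488-labeled Pin1-1b peptide from Pin1 (0.3 uM final) in pH 7.5 HEPES buffer with DTT, 10 min at room temperature; %Activity normalized to no-enzyme wells, curves fitted.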

[3] = target: Phosphoglycerate kinase, glycosomal (Trypanosoma brucei brucei) (UniProt P07378); assay: qHTS Validation Assay to Find Inhibitors of Phosphoglycerate Kinase (AID 504547); note: potency is the fitted concentration of half-maximal effect
How it was run: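 PGK activity was coupled to GAPDH (100nM final), which generates the unstable substrate 1,3-bisphosphoglycerate in-well. Reactions ran 60 minutes at room temperature in 100mM TEA pH 7.6, 5mM MgCl2, 0.01% Tween-20, then Kinase-Glo Plus luminescence was read.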

[4] = target: phosphoglycerate mutase (Leishmania major) (UniProt Q4Q090); assay: qHTS Validation Assay to Find Inhibitors of Phosphoglycerate Mutase (AID 504548); note: series mostly up to about 58 µM
How it was run: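 Lm PGAM at 1.25 nM final with substrate in 100 mM TEA pH 7.6, 5 mM MgCl2, 0.01% Tween-20; 45 min at room temperature. Kinase-GloPlus added, 10 min, end-point luminescence read.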

[5] = qHTS for Inhibitors of ATXN expression: Validation of Cytotoxic Assay (AID 588349)
How it was run: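 HEK293 cells treated with titrated compound for 72 hr at 37 degrees C; viability read as intracellular ATP by CellTiter Glo luminescence.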

[6] = qHTS for Inhibitors of ATXN expression: Validation (AID 588378); note: nearly all actives have a fitted effect of over 75% in size; note: potency is the fitted concentration of half-maximal effect
How it was run: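 After a 2 h attachment and 24 h compound incubation, HEK293-ATXN2-FFLuc wells are read for fluorescence at 405 nm excitation/525 nm emission as a viability measure, then for Bright-Glo luminescence reflecting ATXN2 expression.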

[7] = target: Ubiquitin carboxyl-terminal hydrolase 1 (Homo sapiens) (UniProt O94782); assay: Inhibitors of USP1/UAF1: Pilot qHTS (AID 504865); note: nearly all actives have a fitted effect of over 35% in size; note: potency is the fitted concentration of half-maximal effect
How it was run: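 Enzyme-free wells gave the negative control, while test wells held 1nM USP1/UAF1 preincubated with compound for 15 min at room temperature. Ub-Rho at 150nM final started the reaction, and fluorescence at 480/540 nm was recorded kinetically.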

[8] = target: DNA dC->dU-editing enzyme APOBEC-3G (Homo sapiens) (UniProt Q9HC16); assay: qHTS for inhibitors of Vif-A3G interactions: Validation (AID 588379)
How it was run: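 HeLa cells stably expressing Vif and A3G-eYFP, 700 cells/well, incubated overnight at 37 deg C, then exposed to compound overnight at 37 deg C. Inhibition of Vif-mediated degradation read as increased yellow fluorescence (Ex 488/Em 500-530) by laser-scanning cytometry.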

[9] = target: Estrogen receptor (Homo sapiens) (UniProt P03372); assay: qHTS assay for small molecule antagonists of estrogen receptor alpha signaling (AID 588513; active = well fitted curve in the direction sought with a large enough effect in the signal ratio, with a control signal flat, not every such curve was filed as active; the % refers to the signal ratio)
How it was run: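 Antagonist-mode qHTS in ER-alpha-UAS-bla HEK 293 cells: compound titration, 0.5nM estradiol for 18 h, CCF4 fluorescence, Hill-derived IC50.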

[10] = target: Estrogen receptor (Homo sapiens) (UniProt P03372); assay: qHTS assay for small molecule agonists of estrogen receptor alpha signaling (AID 588514; calls by dose curve; note: nearly all actives have a fitted effect of over 70% in size)
How it was run: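 ER-alpha-UAS-bla GripTite HEK293 cells, 5000/well in 2% charcoal/dextran-stripped FBS medium, treated with compound titrations 18 h at 37 C. CCF4 beta-lactamase read by fluorescence after 2 h RT; normalised to 20 nM 17-beta-estradiol (100%) and DMSO (0%), Hill fit for EC50 and efficacy.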

Measured: Potency

DNA dC->dU-editing enzyme APOBEC-3G (Homo sapiens), sequence (Q9HC16 whole entry, looked up): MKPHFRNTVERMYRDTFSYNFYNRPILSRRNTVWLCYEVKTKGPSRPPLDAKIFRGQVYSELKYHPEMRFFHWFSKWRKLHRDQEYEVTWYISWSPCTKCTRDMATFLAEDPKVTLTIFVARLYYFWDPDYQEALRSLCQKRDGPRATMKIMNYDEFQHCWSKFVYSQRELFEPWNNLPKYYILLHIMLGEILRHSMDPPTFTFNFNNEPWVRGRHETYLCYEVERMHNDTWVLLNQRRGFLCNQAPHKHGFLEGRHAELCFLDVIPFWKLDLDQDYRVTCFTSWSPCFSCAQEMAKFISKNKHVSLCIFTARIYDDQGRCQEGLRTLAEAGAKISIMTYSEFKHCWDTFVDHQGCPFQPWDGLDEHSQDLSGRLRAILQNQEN
Ubiquitin carboxyl-terminal hydrolase 1 (Homo sapiens), sequence (O94782 whole entry, looked up): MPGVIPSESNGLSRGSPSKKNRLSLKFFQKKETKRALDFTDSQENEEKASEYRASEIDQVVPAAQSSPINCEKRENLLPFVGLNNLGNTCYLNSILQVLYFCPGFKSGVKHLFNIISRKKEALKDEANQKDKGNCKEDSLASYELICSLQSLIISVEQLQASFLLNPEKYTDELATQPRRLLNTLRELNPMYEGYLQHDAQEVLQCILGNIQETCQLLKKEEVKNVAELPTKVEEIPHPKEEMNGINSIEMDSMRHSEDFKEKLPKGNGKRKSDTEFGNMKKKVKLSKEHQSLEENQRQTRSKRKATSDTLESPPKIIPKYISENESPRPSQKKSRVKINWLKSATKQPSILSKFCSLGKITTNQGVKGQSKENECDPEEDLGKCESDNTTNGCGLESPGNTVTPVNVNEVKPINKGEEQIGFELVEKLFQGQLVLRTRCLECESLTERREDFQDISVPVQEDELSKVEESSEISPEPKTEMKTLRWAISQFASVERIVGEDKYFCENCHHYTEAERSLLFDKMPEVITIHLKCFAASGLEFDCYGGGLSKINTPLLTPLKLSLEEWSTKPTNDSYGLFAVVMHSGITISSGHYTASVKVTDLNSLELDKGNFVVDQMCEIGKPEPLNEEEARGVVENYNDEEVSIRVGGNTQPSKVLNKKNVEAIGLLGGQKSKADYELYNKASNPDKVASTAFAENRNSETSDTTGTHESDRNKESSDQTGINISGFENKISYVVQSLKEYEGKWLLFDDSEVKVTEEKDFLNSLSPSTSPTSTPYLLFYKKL
Estrogen receptor (Homo sapiens), sequence (P03372 whole entry, looked up): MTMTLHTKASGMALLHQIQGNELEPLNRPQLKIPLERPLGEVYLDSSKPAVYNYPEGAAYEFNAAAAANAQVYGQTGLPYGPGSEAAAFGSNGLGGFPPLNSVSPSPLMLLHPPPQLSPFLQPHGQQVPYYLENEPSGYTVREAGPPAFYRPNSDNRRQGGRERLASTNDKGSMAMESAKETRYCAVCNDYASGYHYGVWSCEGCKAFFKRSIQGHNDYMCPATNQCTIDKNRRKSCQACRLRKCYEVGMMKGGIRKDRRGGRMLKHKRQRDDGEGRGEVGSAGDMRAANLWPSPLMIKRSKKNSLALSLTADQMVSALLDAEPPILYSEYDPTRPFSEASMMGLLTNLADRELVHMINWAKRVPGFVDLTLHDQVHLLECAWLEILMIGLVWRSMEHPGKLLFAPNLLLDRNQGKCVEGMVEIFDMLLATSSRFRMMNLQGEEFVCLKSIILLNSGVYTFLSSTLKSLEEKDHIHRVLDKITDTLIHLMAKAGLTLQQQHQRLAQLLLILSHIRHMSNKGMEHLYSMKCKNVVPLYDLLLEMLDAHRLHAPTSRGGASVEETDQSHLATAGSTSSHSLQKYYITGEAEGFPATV
phosphoglycerate mutase (Leishmania major), sequence (Q4Q090 1-553): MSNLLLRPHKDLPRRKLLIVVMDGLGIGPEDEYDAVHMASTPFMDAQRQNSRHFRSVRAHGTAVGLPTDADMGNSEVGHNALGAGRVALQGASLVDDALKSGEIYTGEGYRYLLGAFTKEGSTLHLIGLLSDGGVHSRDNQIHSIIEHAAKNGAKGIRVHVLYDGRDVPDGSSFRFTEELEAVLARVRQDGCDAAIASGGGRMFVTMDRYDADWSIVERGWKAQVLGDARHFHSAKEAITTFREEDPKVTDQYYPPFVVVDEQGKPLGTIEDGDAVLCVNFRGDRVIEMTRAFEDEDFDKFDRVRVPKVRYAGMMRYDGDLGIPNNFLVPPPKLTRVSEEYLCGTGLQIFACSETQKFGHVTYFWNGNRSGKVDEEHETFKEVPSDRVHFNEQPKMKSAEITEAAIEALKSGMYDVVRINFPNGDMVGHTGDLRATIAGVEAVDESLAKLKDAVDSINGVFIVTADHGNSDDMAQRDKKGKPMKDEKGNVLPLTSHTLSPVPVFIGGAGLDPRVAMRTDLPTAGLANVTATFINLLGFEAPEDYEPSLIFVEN
Phosphoglycerate kinase, glycosomal (Trypanosoma brucei brucei), sequence (P07378 whole entry, looked up): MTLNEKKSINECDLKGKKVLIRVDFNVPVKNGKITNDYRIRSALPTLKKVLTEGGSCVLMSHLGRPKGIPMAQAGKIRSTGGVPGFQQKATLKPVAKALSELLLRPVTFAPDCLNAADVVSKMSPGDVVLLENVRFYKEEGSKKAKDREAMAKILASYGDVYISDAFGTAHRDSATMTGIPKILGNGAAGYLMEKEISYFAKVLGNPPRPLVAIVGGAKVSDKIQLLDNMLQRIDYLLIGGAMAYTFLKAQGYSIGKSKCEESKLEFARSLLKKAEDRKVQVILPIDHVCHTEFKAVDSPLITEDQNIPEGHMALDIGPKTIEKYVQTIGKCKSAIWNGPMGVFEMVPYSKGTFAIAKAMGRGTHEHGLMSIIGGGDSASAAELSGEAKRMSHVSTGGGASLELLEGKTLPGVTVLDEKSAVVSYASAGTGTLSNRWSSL
Peptidyl-prolyl cis-trans isomerase NIMA-interacting 1 (Homo sapiens), sequence (Q13526 whole entry, looked up): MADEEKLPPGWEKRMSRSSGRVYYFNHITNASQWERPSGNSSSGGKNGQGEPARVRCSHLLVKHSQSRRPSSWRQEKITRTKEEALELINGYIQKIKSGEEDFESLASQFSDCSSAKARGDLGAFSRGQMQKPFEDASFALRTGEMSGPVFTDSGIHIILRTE

Cc1cnc(C(=O)NCCc2ccc(S(=O)(=O)NC(=O)NC3CCCCC3)cc2)cn1
inactive: [1] | [2] | [3] | [4] | [5] | [6]

CN1CCN(C2=Nc3cc(Cl)ccc3Nc3ccccc32)CC1
inactive: [1] | [2] | [3] | [4] | [7] | [8]

Nc1ccn([C@H]2CC[C@@H](CO)O2)c(=O)n1
inactive: [1] | [2] | [3] | [4] | [7] | [5] | [6] | [8] | [9] | [10]

OCCN1CCN(CCCN2c3ccccc3Sc3ccc(C(F)(F)F)cc32)CC1
inactive: [1] | [2] | [3]

CN(C)CCC=C1c2ccccc2C=Cc2ccccc21
inactive: [1] | [2] | [3] | [4] | [7] | [5]

CCOC(=O)c1ncn2c1CN(C)C(=O)c1cc(F)ccc1-2
inactive: [1] | [2] | [3] | [4] | [7] | [5] | [6] | [8]

CNCCCC12CCC(c3ccccc31)c1ccccc12
active: [6] 15.8 µM
inactive: [1] | [2] | [3] | [4] | [7] | [8]

CC(C)Cc1ccc(C(C)C(=O)O)cc1 (stereo not given)
inactive: [1] | [2] | [3] | [4] | [7] | [5] | [6] | [9] | [10]

Cc1ccc(C(=O)Nc2ccc(S(=O)(=O)O)c3cc(S(=O)(=O)O)cc(S(=O)(=O)O)c23)cc1NC(=O)c1cccc(NC(=O)Nc2cccc(C(=O)Nc3cc(C(=O)Nc4ccc(S(=O)(=O)O)c5cc(S(=O)(=O)O)cc(S(=O)(=O)O)c45)ccc3C)c2)c1
inactive: [1] | [4] | [5] | [6] | [8]
active: [2] 0.426 µM | [3] 2.69 µM | [7] 14.1 µM and 7.94 µM and 5.01 µM

O=C1N(c2ccccc2)c2ccccc2C1(Cc1ccncc1)Cc1ccncc1
inactive: [1] | [2] | [3] | [4] | [7] | [5] | [8]

COc1ccc2[nH]cc(CCNC(C)=O)c2c1
inactive: [1] | [2] | [3] | [4] | [7] | [5] | [6] | [8] | [9] | [10]

NC(=O)OCC(COC(N)=O)c1ccccc1
inactive: [1] | [2] | [3] | [4] | [7] | [5] | [6] | [8]

O=C1c2c(O)ccc(O)c2C(=O)c2c(NCCNCCO)ccc(NCCNCCO)c21
inactive: [1] | [2]

CCC1(c2ccccc2)C(=O)NCNC1=O
inactive: [1] | [2] | [3] | [4] | [7] | [5] | [6] | [8]

Cc1cn([C@H]2C=C[C@@H](CO)O2)c(=O)[nH]c1=O
inactive: [1] | [2] | [3] | [4] | [7] | [5] | [6]

Cc1cc(C(C)(C)C)c(O)c(C)c1CC1=NCCN1
inactive: [1] | [2] | [3] | [4] | [7] | [5] | [8]

O=C(c1ccc(F)cc1)C1CCN(CCn2c(=O)[nH]c3ccccc3c2=O)CC1
inactive: [1] | [2] | [3] | [4] | [7] | [5] | [6] | [8]

CC(C(=O)O)c1cccc(C(=O)c2ccccc2)c1 (stereo not given)
inactive: [1] | [2] | [3] | [4] | [7] | [5] | [6]

CN1C2CCC1CC(OC(=O)C(CO)c1ccccc1)C2 (stereo not given)
inactive: [1] | [2] | [3] | [4] | [5] | [6]

Cc1cc(C(C)(C)C)cc(C)c1CC1=NCCN1
inactive: [1] | [2] | [3] | [4] | [7] | [5]

COc1ccc(C2CNC(=O)C2)cc1OC1CCCC1 (stereo not given)
inactive: [1] | [2] | [3] | [4] | [7] | [5] | [6]

CC(C)NCC(O)COc1ccc(CCOCC2CC2)cc1 (stereo not given)
inactive: [1] | [2] | [3] | [4] | [7] | [5] | [6]

CC(C)(Oc1ccc(C2CC2(Cl)Cl)cc1)C(=O)O (stereo not given)
inactive: [1] | [2] | [3] | [4] | [7] | [5] | [6] | [9]

COC(=O)Nc1nc2ccc(C(=O)c3cccs3)cc2[nH]1
active: [1] 0.116 µM
inactive: [2] | [3] | [4] | [7] | [6] | [8]

COc1ccccc1N1CCN(CC(O)COc2cccc3ccccc23)CC1 (stereo not given)
inactive: [1] | [2] | [3]

CCCNCC(O)COc1ccccc1C(=O)CCc1ccccc1 (stereo not given)
inactive: [1] | [2] | [3] | [4]

Cc1ccccc1N1C(=O)c2cc(S(N)(=O)=O)c(Cl)cc2NC1C (stereo not given)
inactive: [1] | [2] | [3] | [4] | [7] | [5] | [6]

Clc1ccc2c(c1)C(N1CCNCC1)=Nc1ccccc1O2
inactive: [1] | [2] | [3] | [4] | [7]

CN(C)c1nc(N(C)C)nc(N(C)C)n1
inactive: [1] | [2] | [3] | [4] | [7] | [5] | [6]

NCCc1cnc[nH]1
inactive: [1] | [2] | [3] | [4] | [5] | [6]
44.7 µM (active) and inactive: [7]

O=c1[nH]cc(F)c(=O)[nH]1
inactive: [1] | [2] | [3] | [4] | [7] | [5] | [9]

CC(C)C(=O)Nc1ccc([N+](=O)[O-])c(C(F)(F)F)c1
inactive: [1] | [2] | [3] | [4] | [7] | [5] | [9]

CCc1cccc2c3c([nH]c12)C(CC)(CC(=O)O)OCC3 (stereo not given)
inactive: [1] | [2] | [3] | [4] | [7] | [5] | [6]

CN(C)CCCN1c2ccccc2CCc2ccc(Cl)cc21
inactive: [1] | [2] | [3] | [7] | [8]

CN1CCC(=C2c3ccccc3C=Cc3ccccc32)CC1
inactive: [1] | [2] | [3] | [7] | [5] | [8]

CC(CCc1ccc(O)cc1)NCCc1ccc(O)c(O)c1 (stereo not given)
inactive: [1] | [2] | [3] | [7]

N[C@@H](Cc1c[nH]c2ccc(O)cc12)C(=O)O
inactive: [1] | [2] | [3] | [7] | [5] | [6] | [9] | [10]

O=C(c1ccc(OCCN2CCCCC2)cc1)c1c(-c2ccc(O)cc2)sc2cc(O)ccc12
inactive: [1] | [2] | [3] | [7]

Cn1c(=O)c2[nH]cnc2n(C)c1=O
inactive: [1] | [2] | [3] | [4] | [5] | [6] | [9] | [10]

COc1ccc2c(c1)c(CC(=O)O)c(C)n2C(=O)c1ccc(Cl)cc1
inactive: [1] | [2] | [3] | [7] | [5] | [6] | [8] | [9]

CC[N+](CC)(CC)CCOc1cccc(OCC[N+](CC)(CC)CC)c1OCC[N+](CC)(CC)CC
inactive: [1] | [2] | [3] | [5] | [6]

COc1cc2nc(N3CCN(C(=O)C4COc5ccccc5O4)CC3)nc(N)c2cc1OC (stereo not given)
inactive: [1] | [2] | [3] | [4] | [6]

C[C@](N)(Cc1ccc(O)c(O)c1)C(=O)O
inactive: [1] | [2] | [7] | [8]
active: [3] 2.13 µM
